Test results as given in PubChem BioAssay (NCI).
The panel holds about 83,000 compounds, 20% with a hit somewhere; the sample as a whole holds those more often.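 Single-concentration screen, 48 h exposure, 96-well plates. Endpoint: percent growth. Below 10 = active.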 Calls of active or inactive are those of the source.

Experiments:
Assay in all cases: NCI-60 one-dose screen, 48 h (100 = growth as untreated, 0 = no growth, -100 = all killed)
Settings in all cases: 10 µM unless noted
SK-MEL-2 melanoma = test system: SK-MEL-2 melanoma
EKVX NSCLC = test system: EKVX NSCLC
SN12C renal = test system: SN12C renal
UO-31 renal = test system: UO-31 renal
TK-10 renal = test system: TK-10 renal
ACHN renal = test system: ACHN renal
CAKI-1 renal = test system: CAKI-1 renal
CCRF-CEM leukemia = test system: CCRF-CEM leukemia
MOLT-4 leukemia = test system: MOLT-4 leukemia
A498 renal = test system: A498 renal

Measured: growth

CC(C)(C)c1ccc(C(=O)Nc2sc3c(c2C(N)=O)CCC(=O)C3)cc1
active: SK-MEL-2 melanoma 2.34% | EKVX NSCLC 5.58% | SN12C renal -1.37% | UO-31 renal -99.6% | TK-10 renal -33.9% | ACHN renal -98.6% | CAKI-1 renal -74.9% | CCRF-CEM leukemia 1.49% | MOLT-4 leukemia 4.19%

O=C(NCCOCCOCCOCCNC(=O)c1cc2c(o1)C(=O)c1ccccc1C2=O)NC12CC3CC(CC(C3)C1)C2
inactive: CCRF-CEM leukemia 18.8% | MOLT-4 leukemia 12.1%
active: SK-MEL-2 melanoma -17.9% | EKVX NSCLC -4.03% | SN12C renal -68.2% | UO-31 renal -59% | TK-10 renal -3.88% | ACHN renal 0.47% | CAKI-1 renal -5.41%

COc1cc(-c2cc(-c3ccc(Nc4nc(Nc5ccccc5)nc(Nc5ccc(Cl)cc5)n4)cc3)nc(N)n2)cc(OC)c1OC
inactive: SK-MEL-2 melanoma 59.5% | EKVX NSCLC 59.4% | SN12C renal 70.7% | UO-31 renal 43.1% | TK-10 renal 91.3% | ACHN renal 59.7% | CAKI-1 renal 60.7% | CCRF-CEM leukemia 28.2% | MOLT-4 leukemia 38.4%

COc1cc2cc(Oc3ccc(NC(=O)Nc4cc(C(F)(F)F)cc(C(F)(F)F)c4)cc3)c(C)nc2cc1OCCN1CCCCC1
active: SK-MEL-2 melanoma -35.6% | EKVX NSCLC -73.1% | SN12C renal -92.6% | UO-31 renal -98.9% | TK-10 renal -72.4% | ACHN renal -100% | CAKI-1 renal -76.7% | CCRF-CEM leukemia -26.7% | MOLT-4 leukemia -44.4%

C=CCOc1cccc(/C=C2\SC(=Nc3ccc(O)cc3)NC2=O)c1
active: CCRF-CEM leukemia 4.85%
inactive: SK-MEL-2 melanoma 40.6% | EKVX NSCLC 28.8% | SN12C renal 14.9% | UO-31 renal 20.7% | TK-10 renal 67.7% | ACHN renal 24.3% | CAKI-1 renal 24.4% | MOLT-4 leukemia 13.4%

CC(=O)c1cc2c(o1)C(=O)c1ccccc1C2=O
active: SK-MEL-2 melanoma -69.4% | EKVX NSCLC -81% | SN12C renal -81.2% | UO-31 renal -98.1% | TK-10 renal -96.4% | ACHN renal -98.3% | CAKI-1 renal -98.4% | CCRF-CEM leukemia -74.8% | MOLT-4 leukemia -43%

CCn1c(Sc2nnc(NC(=O)CSC(=S)N3CCCCC3)s2)nc2c1c(=O)n(C)c(=O)n2C
inactive: SK-MEL-2 melanoma 81.2% | EKVX NSCLC 88.5% | SN12C renal 96.6% | UO-31 renal 79.8% | TK-10 renal 95.8% | ACHN renal 77.5% | CAKI-1 renal 47.7% | CCRF-CEM leukemia 84.7% | MOLT-4 leukemia 97.6%

CC(=[N-])N1CCC[C@@H](Nc2c3ccccc3nc3ccccc23)C1.[Cl][Pt].[NH-]CCC[NH-]
inactive: SK-MEL-2 melanoma 52.4% | EKVX NSCLC 52.3% | UO-31 renal 27.4% | CAKI-1 renal 15.5% | CCRF-CEM leukemia 35.4% | MOLT-4 leukemia 14.6%
active: SN12C renal 5.71% | TK-10 renal 1.35% | ACHN renal -22.2%

COc1ccc(/C=C(\C#N)n2nnc3ccccc32)cc1
inactive: SK-MEL-2 melanoma 38.5% | EKVX NSCLC 24.1% | SN12C renal 18.9% | UO-31 renal 33.2% | TK-10 renal 44% | ACHN renal 23% | CAKI-1 renal 25% | CCRF-CEM leukemia 18.8% | MOLT-4 leukemia 18.7%

O=C1NC(=S)S/C1=C\N1N=C(c2ccc(Cl)cc2)CC1c1ccc(F)cc1 (stereo unspecified)
inactive: SK-MEL-2 melanoma 95.5% | EKVX NSCLC 76% | SN12C renal 96.5% | UO-31 renal 60.1% | TK-10 renal 101% | ACHN renal 87.2% | CAKI-1 renal 85.4% | CCRF-CEM leukemia 65.5% | MOLT-4 leukemia 45.1%

Cc1ccc(/C=C(\C#N)n2nnc3cc(Cl)c(Cl)cc32)cc1
active: UO-31 renal 0.755% | CCRF-CEM leukemia 9.85% | MOLT-4 leukemia 9.51%
inactive: SK-MEL-2 melanoma 26% | EKVX NSCLC 36.5% | SN12C renal 19.5% | TK-10 renal 44.6% | ACHN renal 25.7% | CAKI-1 renal 22.2%

Cl.Fc1c[c-]c(-c2ccccn2)c(F)c1.[Pt].c1ccc(P(c2ccccc2)C([PH+](c2ccccc2)c2ccccc2)[PH+](c2ccccc2)c2ccccc2)cc1
active: SK-MEL-2 melanoma 7.06% | UO-31 renal -5.69% | CAKI-1 renal -1.81%
inactive: EKVX NSCLC 20.8% | SN12C renal 11.2% | TK-10 renal 24.3% | ACHN renal 17.5% | CCRF-CEM leukemia 17.3% | MOLT-4 leukemia 13.2%

COc1cc(CNC(=O)/C=C/C=C/c2ccc3c(c2)OCO3)ccc1OCc1cn(-c2ccc(Cl)c(Cl)c2)nn1
active: SK-MEL-2 melanoma -37.3% | TK-10 renal -11.4% | ACHN renal -51% | CAKI-1 renal -17% | MOLT-4 leukemia -12.2%
inactive: EKVX NSCLC 13.1% | SN12C renal 34.1% | UO-31 renal 45.5% | CCRF-CEM leukemia 57.7%

CCCc1cc(=O)oc2c3c(c4c(c12)OC(C)(C)C=C4)O[C@@H](C)[C@H](C)C3=O
inactive: SK-MEL-2 melanoma 97.1% | EKVX NSCLC 63% | SN12C renal 82.7% | UO-31 renal 71.9% | TK-10 renal 83.2% | ACHN renal 84.2% | CAKI-1 renal 72.8% | CCRF-CEM leukemia 70.3% | MOLT-4 leukemia 69.1%

Cc1[nH]c(-c2nc3ccccc3[nH]2)c(C)c1C(=O)NNc1ccc(Cl)cc1
inactive: SK-MEL-2 melanoma 103% | EKVX NSCLC 94.2% | SN12C renal 90.7% | UO-31 renal 72.5% | TK-10 renal 106% | ACHN renal 102% | CAKI-1 renal 80.2% | CCRF-CEM leukemia 94.6% | MOLT-4 leukemia 81.6%

N#C/C(=C\c1ccc(Br)cc1)n1nnc2cc(Cl)c(Cl)cc21
active: CCRF-CEM leukemia 8.21% | MOLT-4 leukemia 6.13%
inactive: SK-MEL-2 melanoma 33.9% | EKVX NSCLC 59.6% | SN12C renal 35% | UO-31 renal 35.1% | TK-10 renal 59.6% | ACHN renal 41% | CAKI-1 renal 21.9%

COc1ccc(-c2nnc(-c3ccc4c(c3)nc(-c3ccccc3)n4C3CCCCC3)o2)cc1
inactive: SK-MEL-2 melanoma 57.9% | EKVX NSCLC 73% | SN12C renal 65.4% | UO-31 renal 40.7% | TK-10 renal 68.9% | ACHN renal 60.5% | A498 renal 85.2% | CCRF-CEM leukemia 35.4% | MOLT-4 leukemia 31.5%

CCOC(=O)N1CCc2c(sc3c2C(=O)N[C@H](c2ccc(OC)cc2)N3)C1
inactive: SK-MEL-2 melanoma 96.5% | EKVX NSCLC 101% | SN12C renal 85.4% | UO-31 renal 87.6% | TK-10 renal 109% | ACHN renal 103% | A498 renal 96.4% | CCRF-CEM leukemia 95.9% | MOLT-4 leukemia 99.7%

Cc1nc(Nc2ccc(NC(=S)Nc3ccccc3)cc2)nc2nc(Nc3cccc(Cl)c3)[nH]c(=O)c12
inactive: SK-MEL-2 melanoma 88.8% | EKVX NSCLC 119% | SN12C renal 97.4% | UO-31 renal 96.4% | TK-10 renal 142% | ACHN renal 96.7% | A498 renal 91.3% | CCRF-CEM leukemia 81.2% | MOLT-4 leukemia 64.9%

Nc1nc(Nc2ccc(Cl)cc2)nn1S(=O)(=O)c1ccc(-c2ccc(F)cc2)cc1
inactive: SK-MEL-2 melanoma 107% | EKVX NSCLC 81.5% | SN12C renal 83.2% | UO-31 renal 57.2% | TK-10 renal 97.3% | ACHN renal 81.8% | CAKI-1 renal 59.8% | CCRF-CEM leukemia 95.1% | MOLT-4 leukemia 74.5%

OCCCCc1nccc2c1[nH]c1ccccc12
inactive: SK-MEL-2 melanoma 121% | EKVX NSCLC 94.8% | SN12C renal 103% | UO-31 renal 95.1% | TK-10 renal 67.9% | ACHN renal 98.7% | A498 renal 112% | MOLT-4 leukemia 119%

N#C/C(=C\c1ccc(Br)cc1)n1nnc2ccccc21
inactive: EKVX NSCLC 20%
active: SK-MEL-2 melanoma -1.82% | SN12C renal 8.47% | UO-31 renal -13.6% | TK-10 renal 1.55% | ACHN renal -16.7% | CAKI-1 renal 1.73% | CCRF-CEM leukemia 8.29% | MOLT-4 leukemia 9.75%

N=C(N)c1ccc(-c2ccc(-c3ccc(Cl)cn3)s2)cc1
active: CCRF-CEM leukemia 3.3% | MOLT-4 leukemia 4.73%
inactive: SK-MEL-2 melanoma 99.8% | EKVX NSCLC 65.8% | SN12C renal 10.2% | UO-31 renal 57.6% | TK-10 renal 91.9% | ACHN renal 12% | CAKI-1 renal 63.2%

O=C(/C=C/C12c3ccccc3C(c3ccccc31)C1C(=O)N(c3ccc(Cl)cc3)C(=O)C12)c1ccccn1 (stereo unspecified)
active: SK-MEL-2 melanoma -19.2% | EKVX NSCLC -34.8% | SN12C renal -44.8% | UO-31 renal -98.5% | TK-10 renal -33.4% | ACHN renal -35.4% | CAKI-1 renal -9.86%
inactive: CCRF-CEM leukemia 13.1% | MOLT-4 leukemia 20%

CN1CCN(c2ccc3nc(/N=C/c4ccc5sc(-c6ccc([N+](=O)[O-])cc6)nc5c4)sc3c2)CC1
inactive: SK-MEL-2 melanoma 111% | EKVX NSCLC 97.7% | SN12C renal 104% | UO-31 renal 92.2% | TK-10 renal 101% | ACHN renal 108% | CAKI-1 renal 108% | CCRF-CEM leukemia 101% | MOLT-4 leukemia 108%

O=C(/C=C/C12c3ccccc3C(c3ccccc31)C1C(=O)N(c3ccccc3)C(=O)C12)c1ccc(Cl)cc1 (stereo unspecified)
inactive: SK-MEL-2 melanoma 22.3% | EKVX NSCLC 22.9% | SN12C renal 19.9% | TK-10 renal 42.8% | CAKI-1 renal 54.2% | CCRF-CEM leukemia 13% | MOLT-4 leukemia 11.9%
active: UO-31 renal -37.1% | ACHN renal -36.2%

COc1cc(C2CC(=O)Nc3n[nH]c(-c4ccccc4)c32)cc(OC)c1OC (stereo unspecified)
inactive: SK-MEL-2 melanoma 59.8% | EKVX NSCLC 78.2% | SN12C renal 84.2% | UO-31 renal 87.1% | TK-10 renal 97.7% | ACHN renal 104% | CAKI-1 renal 92% | CCRF-CEM leukemia 70.2% | MOLT-4 leukemia 54%

O=[N+]([O-])c1ccc(-c2cc3c(Nc4ccc(Sc5nc6ccccc6s5)c(Cl)c4)ncnc3s2)cc1
active: A498 renal -0.884%
inactive: SK-MEL-2 melanoma 46.7% | EKVX NSCLC 39.7% | SN12C renal 28.6% | UO-31 renal 43.4% | TK-10 renal 48.2% | ACHN renal 34.4% | CCRF-CEM leukemia 34.6% | MOLT-4 leukemia 23.7%
